# This is part of a sample that, as a whole, favours compounds with a hit. Of some 83,000 tested, about 20% had one in any assay.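 In brief: 96-well plates, 48 h treatment, single concentration, percent growth endpoint.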 Unmarked numbers belong to inactive results. Activity calls are given as the source filed them. How the source made its calls: active means growth percent below 10; inactive means the rest.
# Tests used:
# Assay in all cases: NCI-60 one-dose screen, 48 h (100 = growth as untreated, 0 = no growth, -100 = all killed)
# Settings in all cases: 10 µM unless noted
# HCT-15 colon = system: HCT-15 colon
# HT29 colon = system: HT29 colon
# SNB-75 CNS = system: SNB-75 CNS
# SNB-19 CNS = system: SNB-19 CNS
# U251 CNS = system: U251 CNS
# PC-3 prostate = system: PC-3 prostate
# SK-MEL-5 melanoma = system: SK-MEL-5 melanoma
# UACC-62 melanoma = system: UACC-62 melanoma
# LOX IMVI melanoma = system: LOX IMVI melanoma
# SK-MEL-28 melanoma = system: SK-MEL-28 melanoma
# SK-MEL-2 melanoma = system: SK-MEL-2 melanoma
# EKVX NSCLC = system: EKVX NSCLC
# SN12C renal = system: SN12C renal
# UO-31 renal = system: UO-31 renal
# TK-10 renal = system: TK-10 renal
# ACHN renal = system: ACHN renal
# CAKI-1 renal = system: CAKI-1 renal
# A498 renal = system: A498 renal
# CCRF-CEM leukemia = system: CCRF-CEM leukemia
# MOLT-4 leukemia = system: MOLT-4 leukemia
Compound,growth (HCT-15 colon),growth (HT29 colon),growth (SNB-75 CNS),growth (SNB-19 CNS),growth (U251 CNS),growth (PC-3 prostate),growth (SK-MEL-5 melanoma),growth (UACC-62 melanoma),growth (LOX IMVI melanoma),growth (SK-MEL-28 melanoma),growth (SK-MEL-2 melanoma),growth (EKVX NSCLC),growth (SN12C renal),growth (UO-31 renal),growth (TK-10 renal),growth (ACHN renal),growth (CAKI-1 renal),growth (A498 renal),growth (CCRF-CEM leukemia),growth (MOLT-4 leukemia)
ClCC1(Cn2cnc3c(Cl)nc(Cl)nc32)COC1,45.9%,76.8%,85.4%,88.8%,89.2%,66.3%,98.4%,91.6%,45.2%,89.9%,90.7%,100%,95.6%,88.7%,85.2%,94.9%,49%,89.6%,71.5%,87.7%
COc1cccc(CCC(=O)c2cc3c(N)c(C(=O)Nc4cccc(Cl)c4C)sc3nc2C)c1,13.8%,10.8%,-14.5% (active),24.1%,16.7%,18.8%,3.62% (active),27%,33.1%,44.5%,36.5%,36.2%,36%,30.7%,52.9%,32.2%,20.5%,-6.77% (active),8.7% (active),16%
O=C1Nc2ccccc2/C1=C\c1cccc(/C=C2/C(=O)Nc3ccccc32)n1,-81.3% (active),2.35% (active),-71.5% (active),-82.7% (active),-98.1% (active),-28% (active),-99.1% (active),-67.3% (active),-88.2% (active),-88.8% (active),-34% (active),-37.9% (active),8.35% (active),-82.5% (active),-59.3% (active),-100% (active),-80.7% (active),-77.7% (active),-51.9% (active),-30% (active)
COc1cc2nc(-c3ccc(C#N)cc3)[nH]c(=O)c2cc1OC,107%,113%,109%,98.9%,100%,105%,96.8%,87.8%,90.8%,102%,128%,98.7%,91.7%,97.4%,271%,118%,92%,120%,188%,
Clc1nc(Cl)c2ncn(CCOCCn3cnc4c(Cl)nc(Cl)nc43)c2n1,-78.7% (active),-60.5% (active),-92.3% (active),-89.3% (active),-72.3% (active),-93.4% (active),-91.5% (active),-95.9% (active),-83.2% (active),-95.7% (active),-76.8% (active),-91.1% (active),-83.6% (active),-95.4% (active),-86% (active),-89.1% (active),-94.6% (active),-92.4% (active),-45.2% (active),-68.9% (active)
Cc1ccc(C2CC(c3cccc(Nc4ccncc4)c3)=NN2c2cc(Cl)cc(Cl)c2)cc1 (stereo not drawn),-65.6% (active),-7.29% (active),70.2%,84.9%,-48.8% (active),33.8%,68.8%,99.4%,-87.3% (active),-72.7% (active),96.4%,77.3%,52.4%,51.8%,72.7%,-61.9% (active),-38.8% (active),77.6%,7.28% (active),1.74% (active)
Cn1c2c(Cl)c(Cl)ccc2c2cc(N)[nH]c(=O)c21,97.1%,92.8%,77.7%,98.4%,93.8%,64.6%,81.7%,87.2%,76.1%,103%,116%,59.9%,92%,54.4%,120%,82.6%,-23.4% (active),56.5%,81.3%,
CCCCCCCCCCCCCCCC(=O)OC[C@@]1(O)C[C@@]23CC[C@@H]4C(C)(C)CCC[C@@]4(C)[C@@H]2CC[C@H]1C3,97.9%,92.2%,112%,102%,95.8%,94.8%,98.3%,85.8%,93.4%,121%,105%,109%,93.6%,84.7%,100%,106%,74.2%,97.7%,43.2%,57.3%

# From PubChem BioAssay (NCI)
